# The source made the active and inactive calls. Rule for the calls: active = hit-call score of the fitted dose curve at least 0.9, where 1 is the maximum; inactive = score below 0.9.
# Legend:
# Settings in all cases: mRNA level, 48 h; actives raise or lower the signal
# [1] = read-out: CYP2C8 (gene 1558); assay: LTEA_HepaRG_CYP2C8: Life Technologies and Expression Analysis (LTEA) Assay for CYP2C8 using HepaRG (AID 2283483)
# In short: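 Differentiated human HepaRG cells were exposed for 48 h in serum-free induction medium to eight half-log concentrations up to 100 uM in 0.5% DMSO, in duplicate. CYP2C8 mRNA was measured by TaqMan qRT-PCR, normalized to ACTB, GAPDH and POLR2A, and fitted bidirectionally against DMSO.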
# [2] = read-out: CYP2C9 (gene 1559); assay: LTEA_HepaRG_CYP2C9: Life Technologies and Expression Analysis (LTEA) Assay for CYP2C9 using HepaRG (AID 2283484)
# In short: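 Differentiated human HepaRG cells were exposed 48 h in serum-free induction medium to eight half-log concentrations up to 100 uM in 0.5% DMSO. CYP2C9 mRNA was measured by qRT-PCR, normalized to ACTB, GAPDH and POLR2A, and fitted bidirectionally against DMSO.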
# [3] = read-out: CYP2E1 (gene 1571); assay: LTEA_HepaRG_CYP2E1: Life Technologies and Expression Analysis (LTEA) Assay for CYP2E1 using HepaRG (AID 2283485)
# In short: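 Human liver line HepaRG, plated 48 h, then serum-free induction medium + chemical x 48 h; 8-pt CRC from 100 uM, half-log, 0.5% DMSO, n=2. Readout: CYP2E1 mRNA qRT-PCR vs ACTB/GAPDH/POLR2A; bidirectional fit vs DMSO.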
# [4] = read-out: CYP4A11 (gene 1579); assay: LTEA_HepaRG_CYP4A11: Life Technologies and Expression Analysis (LTEA) Assay for CYP4A11 using HepaRG (AID 2283486)
# In short: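 Differentiated HepaRG cells, serum-free induction medium, exposed 48 h in duplicate to 8-point half-log series from 100 uM in 0.5% DMSO. CYP4A11 mRNA measured by qRT-PCR, normalized to ACTB, GAPDH, POLR2A; bidirectional fit versus DMSO.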
# [5] = read-out: Cytochrome P450 3A4 (Homo sapiens) (UniProt P08684); assay: LTEA_HepaRG_CYP3A4: Life Technologies and Expression Analysis (LTEA) Assay for CYP3A4 using HepaRG (AID 2283487)
# In short: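 HepaRG, 48 h exposure, 8-pt CRC from 100 uM (half-log), 0.5% DMSO, duplicates; serum-free induction medium. Readout: CYP3A4 mRNA, qRT-PCR, ACTB/GAPDH/POLR2A normalization. Bidirectional fit vs DMSO.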
# [6] = read-out: DNA damage-inducible transcript 3 (DDIT3), DDIT3 (gene 1649); assay: LTEA_HepaRG_DDIT3: Life Technologies and Expression Analysis (LTEA) Assay for DNA damage-inducible transcript 3 (DDIT3) using HepaRG (AID 2283488)
# In short: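 HepaRG plated 48 h, switched to serum-free induction medium, dosed 48 h (100 uM top, half-log, 8 pts, 0.5% DMSO, n=2); RNA isolated; DDIT3 by qRT-PCR; bidirectional curve fit vs DMSO.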
# [7] = read-out: Pro-epidermal growth factor (Homo sapiens) (UniProt P01133); assay: LTEA_HepaRG_EGF: Life Technologies and Expression Analysis (LTEA) Assay for Epidermal growth factor (EGF) using HepaRG (AID 2283489)
# In short: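 Differentiated human HepaRG cells, plated 48 h then switched to serum-free induction medium, were exposed for 48 h to test chemicals (8-point half-log series, top 100 uM, 0.5% DMSO). EGF mRNA was quantified by qRT-PCR, normalized to ACTB, GAPDH, POLR2A.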
# [8] = read-out: Early growth response protein 1 (EGR1) transcription factor, EGR1 (gene 1958); assay: LTEA_HepaRG_EGR1: Life Technologies and Expression Analysis (LTEA) Assay for Early growth response protein 1 (EGR1) transcription factor using HepaRG (AID 2283490)
# In short: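 Differentiated human HepaRG cells in serum-free induction medium were exposed in duplicate for 48 h to eight concentrations (top 100 uM, half-log steps) in 0.5% DMSO. EGR1 mRNA was quantified by qRT-PCR, normalized to ACTB, GAPDH and POLR2A, and fitted bidirectionally versus DMSO.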
# [9] = read-out: Ezrin (EZR), EZR (gene 7430); assay: LTEA_HepaRG_EZR: Life Technologies and Expression Analysis (LTEA) Assay for Ezrin (EZR) using HepaRG (AID 2283491)
# In short: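 Read-out is EZR transcript level by qRT-PCR, normalized to three housekeeping genes and fitted bidirectionally against the DMSO control. Human HepaRG cells received test chemicals for 48 h at eight half-log concentrations up to 100 uM in 0.5% DMSO.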
# [10] = read-out: Cytochrome P450 3A7 (Homo sapiens) (UniProt P24462); assay: LTEA_HepaRG_CYP3A7: Life Technologies and Expression Analysis (LTEA) Assay for CYP3A7 using HepaRG (AID 2283492)
# In short: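 HepaRG cells plated 48 h, then dosed in serum-free induction medium for 48 h at 8 concentrations (top 100 uM, half-log steps, 0.5% DMSO). CYP3A7 mRNA by qRT-PCR, normalised to ACTB/GAPDH/POLR2A; bidirectional fit versus DMSO.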
# Cytochrome P450 3A7 (Homo sapiens), sequence (P24462 whole entry, looked up): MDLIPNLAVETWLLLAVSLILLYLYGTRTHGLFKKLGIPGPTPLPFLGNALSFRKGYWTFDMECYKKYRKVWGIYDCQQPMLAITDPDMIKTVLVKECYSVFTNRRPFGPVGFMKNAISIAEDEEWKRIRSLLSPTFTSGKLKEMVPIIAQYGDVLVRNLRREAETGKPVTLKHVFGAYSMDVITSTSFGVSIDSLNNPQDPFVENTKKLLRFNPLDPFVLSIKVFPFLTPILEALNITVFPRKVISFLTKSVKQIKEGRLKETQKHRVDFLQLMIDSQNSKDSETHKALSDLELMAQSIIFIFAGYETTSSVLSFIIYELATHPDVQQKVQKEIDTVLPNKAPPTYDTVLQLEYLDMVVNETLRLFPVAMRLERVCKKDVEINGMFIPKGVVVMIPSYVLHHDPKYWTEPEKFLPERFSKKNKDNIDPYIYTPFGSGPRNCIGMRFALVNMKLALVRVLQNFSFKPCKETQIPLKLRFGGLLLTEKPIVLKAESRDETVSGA
# Cytochrome P450 3A4 (Homo sapiens), sequence (P08684 whole entry, looked up): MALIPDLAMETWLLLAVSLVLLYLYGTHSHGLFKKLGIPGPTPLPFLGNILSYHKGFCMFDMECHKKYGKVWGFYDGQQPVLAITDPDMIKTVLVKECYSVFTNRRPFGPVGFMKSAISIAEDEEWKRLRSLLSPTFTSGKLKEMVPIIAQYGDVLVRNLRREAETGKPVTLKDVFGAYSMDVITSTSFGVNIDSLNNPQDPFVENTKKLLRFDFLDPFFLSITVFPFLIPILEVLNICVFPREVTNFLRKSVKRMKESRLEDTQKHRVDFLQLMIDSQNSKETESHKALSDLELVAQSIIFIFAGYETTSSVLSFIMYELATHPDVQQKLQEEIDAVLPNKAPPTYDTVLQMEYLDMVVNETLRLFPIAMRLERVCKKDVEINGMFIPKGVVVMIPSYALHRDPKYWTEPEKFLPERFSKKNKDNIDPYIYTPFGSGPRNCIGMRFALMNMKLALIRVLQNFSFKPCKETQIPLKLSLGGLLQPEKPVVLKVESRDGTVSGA
smiles,measurement,setting,value
Oc1ccccc1O,outcome,[1],inactive
same,outcome,[2],inactive
same,outcome,[3],inactive
same,outcome,[4],inactive
same,outcome,[5],inactive
same,outcome,[6],inactive
same,outcome,[7],inactive
same,outcome,[8],inactive
same,outcome,[9],inactive
same,outcome,[10],inactive
CCCCC(CC)COC(=O)CCCCCCCC(=O)OCC(CC)CCCC (stereo not given),outcome,[1],inactive
same,outcome,[2],inactive
same,outcome,[3],inactive
same,outcome,[4],inactive
same,outcome,[5],inactive
same,outcome,[6],inactive
same,outcome,[7],inactive
same,outcome,[8],inactive
same,outcome,[9],inactive
same,outcome,[10],inactive
O=C(O)CN(CC(=O)O)CC(=O)O,outcome,[1],inactive
same,outcome,[2],inactive
same,outcome,[3],inactive
same,outcome,[4],inactive
same,outcome,[5],inactive
same,outcome,[6],inactive
same,outcome,[7],inactive
same,outcome,[8],inactive
same,outcome,[9],inactive
same,outcome,[10],inactive
CSc1ccc(Oc2ccc(S(N)(=O)=O)cc2CN(C)C)cc1C,outcome,[1],inactive
same,outcome,[2],inactive
same,AC50,[3],47.6 µM (active)
same,AC50,[4],77.5 µM (active)
same,AC50,[5],14 µM (active)
same,AC50,[6],75.2 µM (active)
same,outcome,[7],inactive
same,outcome,[8],inactive
same,outcome,[9],inactive
same,outcome,[10],inactive
COc1ccc(C(=O)Nc2nc3ccccc3c(NCc3ccccc3)c2C#N)cc1,AC50,[1],16.7 µM (active)
same,AC50,[2],16.3 µM (active)
same,AC50,[3],20 µM (active)
same,AC50,[4],28.3 µM (active)
same,outcome,[5],inactive
same,outcome,[6],inactive
same,outcome,[7],inactive
same,AC50,[8],21.7 µM (active)
same,outcome,[9],inactive
same,AC50,[10],14.3 µM (active)
c1ccc2occc2c1,outcome,[1],inactive
same,outcome,[2],inactive
same,outcome,[3],inactive
same,outcome,[4],inactive
same,outcome,[5],inactive
same,outcome,[6],inactive
same,outcome,[7],inactive
same,outcome,[8],inactive
same,outcome,[9],inactive
same,outcome,[10],inactive
CCCCCCC(CCCCCCCCCCC(=O)OCC(COC(C)=O)OC(C)=O)OC(C)=O (stereo not given),outcome,[1],inactive
same,outcome,[2],inactive
same,outcome,[3],inactive
same,outcome,[4],inactive
same,outcome,[5],inactive
same,outcome,[6],inactive
same,outcome,[7],inactive
same,outcome,[8],inactive
same,outcome,[9],inactive
same,outcome,[10],inactive
CCN(CC)CCOc1ccc(C(=C(Cl)c2ccccc2)c2ccccc2)cc1,outcome,[1],inactive
same,AC50,[2],80.9 µM (active)
same,AC50,[3],14.6 µM (active)
same,AC50,[4],19.3 µM (active)
same,outcome,[5],inactive
same,AC50,[6],42 µM (active)
same,outcome,[7],inactive
same,AC50,[8],81.3 µM (active)
same,AC50,[9],67.8 µM (active)
same,outcome,[10],inactive
Oc1ccc(O)cc1,outcome,[1],inactive
same,outcome,[2],inactive
same,outcome,[3],inactive
same,outcome,[4],inactive
same,outcome,[5],inactive
same,outcome,[6],inactive
same,outcome,[7],inactive
same,outcome,[8],inactive
same,outcome,[9],inactive
same,outcome,[10],inactive
COC(=O)CCC(=O)OC,outcome,[1],inactive
same,outcome,[2],inactive
same,outcome,[3],inactive
same,outcome,[4],inactive
same,outcome,[5],inactive
same,outcome,[6],inactive
same,outcome,[7],inactive
same,outcome,[8],inactive
same,outcome,[9],inactive
same,outcome,[10],inactive
O=C(Oc1ccccc1)c1cccc(C(=O)Oc2ccccc2)c1,outcome,[1],inactive
same,outcome,[2],inactive
same,outcome,[3],inactive
same,outcome,[4],inactive
same,outcome,[6],inactive
same,outcome,[7],inactive
same,outcome,[8],inactive
same,outcome,[9],inactive
same,outcome,[10],inactive
CS(=O)(=O)c1ccc([C@@H](C[C@H]2CCC(=O)C2)C(=O)Nc2cnccn2)cc1Cl,AC50,[1],1.09 µM (active)
same,outcome,[2],inactive
same,outcome,[3],inactive
same,outcome,[4],inactive
same,AC50,[6],18.6 µM (active)
same,AC50,[7],23.5 µM (active)
same,outcome,[8],inactive
same,outcome,[9],inactive
Cc1ccc(C(C)(C)C)c(O)c1,outcome,[1],inactive
same,outcome,[2],inactive
same,outcome,[3],inactive
same,outcome,[4],inactive
same,outcome,[6],inactive
same,outcome,[7],inactive
same,outcome,[8],inactive
same,outcome,[9],inactive
same,outcome,[10],inactive
CO[C@@H]1COCC[C@@H]1N[C@@H]1CC[C@@](C(=O)N2CCc3ncc(C(F)(F)F)cc3C2)(C(C)C)C1,outcome,[1],inactive
same,outcome,[2],inactive
same,outcome,[3],inactive
same,outcome,[4],inactive
same,outcome,[6],inactive
same,outcome,[7],inactive
same,outcome,[8],inactive
same,outcome,[9],inactive
same,outcome,[10],inactive
Cc1cn([C@H]2C=C[C@@H](CO)O2)c(=O)[nH]c1=O,outcome,[1],inactive
same,outcome,[2],inactive
same,outcome,[3],inactive
same,outcome,[4],inactive
same,outcome,[6],inactive
same,outcome,[7],inactive
same,outcome,[8],inactive
same,outcome,[9],inactive
same,outcome,[10],inactive
C=CCCCCCCCCCCCC,outcome,[1],inactive
same,outcome,[2],inactive
same,outcome,[3],inactive
same,outcome,[4],inactive
same,outcome,[6],inactive
same,outcome,[7],inactive
same,outcome,[8],inactive
same,outcome,[9],inactive
same,outcome,[10],inactive
O=C(NS(=O)(=O)/C=C/c1cccs1)c1ccc(F)cc1Br,outcome,[1],inactive
same,outcome,[2],inactive
same,AC50,[3],25.3 µM (active)
same,AC50,[4],14.1 µM (active)
same,outcome,[6],inactive
same,outcome,[7],inactive
same,outcome,[8],inactive
same,outcome,[9],inactive
same,AC50,[10],5.96 µM (active)
Nc1nc(Cl)nc2c1ncn2[C@H]1C[C@H](O)[C@@H](CO)O1,AC50,[1],1 µM (active)
same,AC50,[2],1.07 µM (active)
same,AC50,[3],0.879 µM (active)
same,AC50,[4],1.41 µM (active)
same,outcome,[6],inactive
same,outcome,[7],inactive
same,AC50,[8],0.272 µM (active)
same,outcome,[9],inactive
COC(=O)[C@H]1[C@H]2C[C@@H]3c4[nH]c5cc(OC)ccc5c4CCN3C[C@H]2C[C@@H](OC(=O)c2cc(OC)c(OC)c(OC)c2)[C@@H]1OC,AC50,[1],63.5 µM (active)
same,AC50,[2],60.9 µM (active)
same,AC50,[3],49.3 µM (active)
same,AC50,[4],48.8 µM (active)
same,AC50,[6],55.1 µM (active)
same,AC50,[7],42.2 µM (active)
same,AC50,[8],64.2 µM (active)
same,AC50,[9],8.38 µM (active)
CCCCCCC(C=O)=Cc1ccccc1,outcome,[1],inactive
same,outcome,[2],inactive
same,outcome,[3],inactive
same,outcome,[4],inactive
same,outcome,[6],inactive
same,outcome,[7],inactive
same,outcome,[8],inactive
same,outcome,[9],inactive
same,outcome,[10],inactive
O=C1NC(=O)C(c2ccccc2)(c2ccccc2)N1,AC50,[1],13.1 µM (active)
same,outcome,[2],inactive
same,AC50,[3],29.7 µM (active)
same,AC50,[4],12.1 µM (active)
same,outcome,[6],inactive
same,outcome,[7],inactive
same,outcome,[8],inactive
same,outcome,[9],inactive

# Source: PubChem BioAssay (EPA / NIEHS)
